Compound activity deposited in PubChem by National Center for Advancing Translational Sciences (NCATS).
D2 antag – antagonizes the human D2 dopamine receptor. P14416. HEK293 TREx D2 cells, calcium flux, dopamine EC80. inhibition, % at 10 µM. hit rate 2% among 340,000; in the data active = inhibition above about 30%; inactive = below that, where a call was filed
Target sequence (P14416 whole entry, looked up): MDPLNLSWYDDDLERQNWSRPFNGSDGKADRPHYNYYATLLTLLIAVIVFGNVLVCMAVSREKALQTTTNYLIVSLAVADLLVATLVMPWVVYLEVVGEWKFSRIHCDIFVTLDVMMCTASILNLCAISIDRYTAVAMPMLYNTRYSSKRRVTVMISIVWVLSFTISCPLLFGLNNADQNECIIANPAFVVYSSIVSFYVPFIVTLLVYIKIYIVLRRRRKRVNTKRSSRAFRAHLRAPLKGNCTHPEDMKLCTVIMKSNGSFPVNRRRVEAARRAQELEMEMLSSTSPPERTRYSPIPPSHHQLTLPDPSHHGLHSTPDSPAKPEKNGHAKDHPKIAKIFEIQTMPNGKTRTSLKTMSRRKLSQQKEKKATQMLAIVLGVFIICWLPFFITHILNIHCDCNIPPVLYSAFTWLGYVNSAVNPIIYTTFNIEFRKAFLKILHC
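Compounds are added to dye-loaded, induced HEK293 T-REx cells coupled to calcium release via D2; after a 3 min kinetic read an EC80 dopamine stimulus is given and fluorescence is recorded for 3 more min.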
D2 ag-1 – D2 dopamine receptor (human) agonism | hit rate 0.53% among 340,000 | HEK293 T-REx D2 cells, calcium flux agonist mode | P14416 | activation, % at 2 µM;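 active = activation over 3 SD above normal in the single-dose calcium agonist read, cut at about 30% in these data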
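Agonism scored from kinetic calcium signal (1 read/sec, 180 s) following compound pin transfer, after a 10 s baseline. Cells: HEK293 Trex line expressing inducible D2 receptor coupled to calcium, dye-loaded after overnight culture at 30 C.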
D2 ag-2 – human D2 receptor agonism in beta-arrestin assay | hit rate 0.084% among 360,000 | activation, % (concentration not given with the values) | DiscoveRx PathHunter D2 beta-arrestin, luminescence, 90 min; 100% = 57 uM dopamine signal; in the data active = activation above about 40%; inconclusive = between about 15% and that limit
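Agonist mode: compounds alone added to overnight-plated D2 PathHunter cells for 90 min at 37 C, with 57 uM final dopamine (EC100) defining full response. Beta-arrestin recruitment detected by chemiluminescent reagent, read after 1 h at ambient temperature.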
D2 PAM-1 – potentiates the human D2 dopamine receptor allosterically | DiscoveRx D2 beta-arrestin cells, luminescence, 90 min; 100% = 57 uM dopamine signal | potentiation, % (no concentration beside the values) | hit rate 0.23% among 360,000 | AID 624464; in the data active = potentiation above about 50%; inconclusive = mostly about 30% to 49%
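PathHunter beta-arrestin assay in DiscoveRx D2 cells. Compounds were added with an EC20 of dopamine (50 nM final) for 90 min at 37 deg C. Luminescence was read 1 h after detection reagent, with 57 uM dopamine as the EC100 control.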
D2 PAM-2 – positive allosteric modulators of human D2 dopamine receptor; potentiation, % at 10 µM; P14416; HEK293 T-REx D2, calcium flux, EC20 dopamine potentiation; hit rate 0.34% among 340,000;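 active = potentiation over 3 SD above the plate norm, cut at about 30% in these data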
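Tetracycline-induced Hek293 Trex D2 cells, force-coupled to calcium, loaded with no-wash calcium dye. Compound added with 180 s kinetic read for agonism, then EC20 dopamine and a further 180 s read for potentiation.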
D3 arrestin ag – D3 receptor agonism confirmed, beta-arrestin readout. shares compounds with D2 ag-1. hit rate 4% among 2,300. DiscoveRx D3 beta-arrestin cells, luminescence, 90 min. Potency, µM (top dose mostly 76.9 µM), usual class: activators; note: nearly all actives have a fitted effect of over 70% in size
D2 ag-3 – D2 receptor agonism, beta-arrestin counterscreen; shares compounds with D2 ag-1; DiscoveRx PathHunter D2 beta-arrestin, luminescence, 90 min; response scale: percent relative to full dopamine signal; Potency, µM (highest dose often 76.9 µM), hits mostly activators; hit rate 5.9% among 2,300; AID 720507; note: nearly all actives have a fitted effect of over 70% in size
Of the large screens only hits and unclear results are named; the others gave an inactive call (follow-up assays come after a bar, where shown). The list is not random: actives were taken first. Their share in the collection is about 2.4%. Unless noted, calls come from the whole dose curve; as a rule, active = well fitted activation curve with a large enough effect; inconclusive = small, poorly fitted or top-dose-only effect; inactive = flat fitted curve, though single readings scatter.

O=c1[nH]c2ccccc2c(=O)n1-c1ccc(Cl)c(Cl)c1	none (no result: D2 antag, D2 ag-2, D2 PAM-1)
C1=C(c2c[nH]c3ccccc23)CCN(Cc2ccccc2)C1	D2 antag 69.8
O=C(Nc1ccc(Br)cc1C(=O)c1ccccc1Cl)c1ccc(Br)cc1	none (no result: D2 antag, D2 ag-2, D2 PAM-1)
CC1=C[C@@H]2c3cccc4[nH]cc(c34)C[C@H]2N(C)C1	D2 ag-2 77, D2 PAM-1 92 (no result: D2 antag, D2 ag-1) | D3 arrestin ag 0.089µM | D2 ag-3 2.8µM
COC(=O)C1=C(c2ccc(F)cc2OCc2ccccc2)C[C@@H]2CC[C@H]1N2C(=O)NCc1ccccc1C(F)(F)F	none
CN1CC=C(c2c[nH]c3ccccc23)CC1	D2 antag 74.7
C1=C(c2ccccc2)CCNC1	D2 antag 43, D2 ag-1 40 | D3 arrestin ag inactive | D2 ag-3 inactive
COc1c2c(cc3c1OCO3)CCN(C)C2	D2 antag 75, D2 ag-1 68 | D3 arrestin ag inconclusive | D2 ag-3 inconclusive
OC(CN1CC=C(c2ccccc2)CC1)c1ccccc1 (stereo not given)	D2 antag 75, D2 ag-1 77 | D3 arrestin ag inconclusive | D2 ag-3 inconclusive
CCN1/C(=C\C=C\C2=[N+](CC)c3ccccc3C2(C)C)C(C)(C)c2ccccc21	D2 ag-1 50.3
COc1cc2c(cc1OC)-c1c3c(cc4c1[C@@H](C2)N(C)CC4)OCO3	none
Cc1cccc(-c2nc(CN3C(=O)CN=C(c4ccccc4)c4ccccc43)c(C)o2)c1	none (no result: D2 antag, D2 ag-2, D2 PAM-1)
OC(CNCCc1c[nH]c2ccccc12)c1ccccc1 (stereo not given)	D2 antag 54 | D3 arrestin ag inactive | D2 ag-3 inactive
Cc1cccc(N2C(=O)NC(=O)/C(=C\C=C\c3ccco3)C2=O)c1	none | D3 arrestin ag inactive | D2 ag-3 inactive
C[C@H]1CC[C@@]2(C)[C@@H](CC[C@@H]3[C@@H]2CC[C@]2(C)[C@@H](O)CC[C@@H]32)C1	D2 antag 69 | D3 arrestin ag inactive | D2 ag-3 inactive
O=[N+]([O-])c1cccc2c([N+](=O)[O-])cccc12	none | D3 arrestin ag inactive | D2 ag-3 inactive
Cc1ccc(N2C(=O)NC(=O)/C(=C\C=C\c3ccco3)C2=O)cc1	none (no result: D2 antag, D2 ag-1)
O=C(Nc1ccc(Cl)cc1C(=O)c1ccccc1)c1ccccc1Br	none (no result: D2 antag, D2 ag-2, D2 PAM-1)
COC(=O)c1ccccc1NC(=O)c1cccn(Cc2cccc(Cl)c2)c1=O	none (no result: D2 antag, D2 ag-2, D2 PAM-1)
CCCCc1ccc2[nH]cc(CCN)c2c1	D2 ag-1 44 | D3 arrestin ag inactive | D2 ag-3 inconclusive
Cc1[nH]c2ccccc2c1CN1CCCCC1	none (no result: D2 antag, D2 ag-1, D2 PAM-2)
Cc1[nH]c2c(Cl)cccc2c1CCN	D2 antag 41 | D3 arrestin ag inactive | D2 ag-3 inactive
Cc1ccc(-n2c(=O)[nH]c3ccc(Br)cc3c2=O)cc1	none (no result: D2 antag, D2 ag-2, D2 PAM-1)
CCC1(c2cccc(O)c2)CCCCN(C)C1 (stereo not given)	D2 antag 39.3
Clc1ccccc1CN1CCN(c2ccccc2)CC1	D2 antag 68, D2 ag-1 68, D2 ag-2 inconclusive | D3 arrestin ag inactive | D2 ag-3 inconclusive
CCNCC(O)c1cccc(O)c1 (stereo not given)	D2 antag 32, D2 ag-1 36 | D3 arrestin ag inconclusive | D2 ag-3 inconclusive
CSc1ccc(C(=O)C2CCCN(CCCn3cccn3)C2)cc1 (stereo not given)	D2 antag 35.9
CCC(C)NC(=O)CCC(=O)OC1O[C@H]2OC3(C)CC[C@H]4[C@H](C)CCC(C1C)C24OO3 (stereo not given in full)	D2 ag-2 57.5
CCc1ccc(-n2nc(C)c3c2NC(=O)CSC3c2ccc(C(=O)OC)cc2)cc1 (stereo not given)	none (no result: D2 antag, D2 ag-2, D2 PAM-1)
C[C@]12CCC3C(CC[C@H]4C[C@@H](O)CC[C@]34C)[C@H]1CC[C@H]2O (stereo not given in full)	none (no result: D2 antag, D2 ag-1, D2 PAM-2)
CCN(CC)c1ccc(/C=C2\C(=O)NC(=S)N(C)C2=O)o1	D2 ag-1 33.1 | D3 arrestin ag inactive | D2 ag-3 inactive
COc1c(C)cc(C(=O)C2CCCN(Cc3cccc(C)n3)C2)cc1C (stereo not given)	D2 ag-1 37.7
CCOc1ccc(N2C(=O)NC(=O)/C(=C\c3ccc(N4CCOCC4)cc3C)C2=O)cc1	D2 ag-1 55 | D3 arrestin ag inactive | D2 ag-3 inactive
Cc1ncc([N+](=O)[O-])n1CCOC(N)=O	D2 antag 38.2
